Shown are actives, neighbours in structure and some others; about 3.7% of the full set was active somewhere.
PfHsp90 set2 – growth inhibition of PfHsp90-expressing yeast, primary screen, antimalarial PfHsp90 inhibitor project, S. cerevisiae, BacTiter-Glo luminescence, single point, set 2; BacTiter-Glo ATP, 48 h; yeast lacking PDR1 and PDR3 efflux regulators; inhibition, % at 9.4 µM; actives 0.32% (n = 310,000); AID 504621, 2011;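 active = every replicate shows inhibition above about 80%, whatever the replicate mean, limit read from the data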;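 also: 0% = DMSO neutral controls and 100% = 20 µM radicicol positive controls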
tim10-1 inh – growth inhibitors of tim10-1 mutant yeast, primary screen, luminescence, uHTS | S. cerevisiae tim10-1 ts strain growth, BacTiter-Glo, 24 h | inhibition, % at 20 µM | actives 2.2% (n = 330,000) | AID 463190, 2010;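 active = inhibition of at least 40%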;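 also: mutant grown at 25 °C; 0% = DMSO wells with yeast and 100% = wells holding no yeast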
TIM10 inh – growth inhibitors of isogenic TIM10 control yeast, primary screen, counter-screen for tim10-1 yeast inhibitor project, luminescence, uHTS. S. cerevisiae TIM10 strain growth, BacTiter-Glo luminescence, 24 h. inhibition, % at 10 µM. actives 1.4% (n = 330,000);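 active = inhibition of 40% or more at the single tested concentration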;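 also: wild-type TIM10 isogenic control strain grown at permissive 25 °C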
NALP3 yeast inh – NALP3 inflammasome inhibitors in reconstituted yeast, primary screen, luminescence, uHTS | inhibition, % at 10 µM | actives 0.39% (n = 330,000) | Yeast reconstituted NLRP3/ASC/caspase-1, beta-gal luminescence, 24 h | AID 2825, 2010;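 active = inhibition of 50% or more; inactive = inhibition below 50%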;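 also: plate controls were induced DMSO wells for no effect and uninduced yeast grown without galactose for full effect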
tim23-1 inh – growth inhibitors of tim23-1 mutant yeast, primary screen, luminescence, uHTS | S. cerevisiae tim23-1 growth, BacTiter-Glo luminescence, 24 h | inhibition, % at 20 µM | AID 463212, 2010 | actives 1.3% (n = 330,000);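 active = growth inhibition of the mutant yeast at or above 50%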;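 also: temperature-sensitive mutant grown at 25 °C; plate controls were DMSO-treated mutant yeast for no effect and medium wells lacking yeast for full effect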
tim10-1 confirm – growth inhibitors of tim10-1 mutant yeast, confirmation, single concentration, luminescence, S. cerevisiae; actives 56% (n = 7,400); S. cerevisiae tim10-1 ts strain growth, BacTiter-Glo, 24 h; inhibition, % at 20 µM; shares compounds with tim10-1 inh;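 active = inhibition of yeast growth at or above a set limit in either of two repeat tests at 20 µM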;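 also: tim10-1 mutant grown at permissive 25 °C to find synthetic lethal compounds; 0% = DMSO yeast wells and 100% = medium wells without yeast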
The depositor's hits bear a star; . = no result shown.

SMILES	PfHsp90 set2	tim10-1 inh	TIM10 inh	NALP3 yeast inh	tim23-1 inh	tim10-1 confirm
COc1ccc2sc(N(CCCN(C)C)C(=O)c3ccc(S(=O)(=O)N4CCc5ccccc5C4)cc3)nc2c1	5	30	15	33	10	.
CC(C)OCCCn1c(-c2ccc(Br)cc2)c[nH]c1=S	-11	43*	39	39	-5	10
FC(F)C(F)(F)C(F)(F)C(F)(F)c1cc(-c2ccccc2)n[nH]1	-30	48*	39	5	47	30*
COc1ccc(C2NC(=S)NC3=C2CCc2cc(OC)ccc23)cc1 (stereo not given)	-3	54*	34	16	48	40*
COC(=O)c1cccc(NC(=O)c2cc3sccc3n2C)c1	11	44*	31	7	34	31
Cc1ccccc1C(=O)Nc1cccc(C(=O)N/N=C/c2cc(Cl)cc([N+](=O)[O-])c2O)c1	-39	41*	18	20	8	22
CCN(CC)S(=O)(=O)c1ccc(/C=C/C(=O)OCC(=O)NCc2ccco2)cc1	-8	14	8	15	21	.
COc1cccc(N=Nc2ccc3ccccc3c2O)c1	0	46*	13	1	32	31*
O=C(NCC(c1ccco1)N1CCN(c2ccccc2)CC1)OCc1ccccc1 (stereo not given)	5	41*	6	12	30	24
CCOC(=O)C1=C(N)Oc2cc(O)ccc2C1c1cccc([N+](=O)[O-])c1 (stereo not given)	-10	46*	38	1	44	30
Cc1cccc(C)c1OCC(=O)N(Cc1ccc(Cl)cc1)C1CCS(=O)(=O)C1 (stereo not given)	5	40*	15	11	36	-7
O=C(CSc1nnc(CNC(=O)c2cccs2)o1)Nc1cccc(Cl)c1	1	22	1	13	11	.
CC(C)C1NC2(C(=O)c3ccccc3C2=O)C2C(=O)N(c3ccc(F)cc3)C(=O)C12 (stereo not given)	11	40*	0	-2	21	30*
Cc1cccc(C(=O)O/N=C(/c2ccccc2)c2ccncc2)c1	.	41*	31	26	37	42*
CCNc1nnc(CSc2nc3ccccc3s2)s1	16	44*	31	35	45	39*
c1ccc(C(NCCNC(c2ccccc2)c2ccccc2)c2ccccc2)cc1	-16	43*	19	13	21	19
CCOC(=O)c1c(C)[nH]c(=S)c(C#N)c1-c1ccc(Cl)cc1	-17	54*	21	17	36	28
Fc1ccc(NC(=S)Nc2ccccc2N2CCOCC2)cc1Cl	-25	44*	9	6	32	39*
CCc1ccc(OCC(=O)Nc2ccc(S(=O)(=O)N3CCOCC3)cc2)cc1	.	40	16	9	31	33*
CCC(Oc1ccccc1)C(=O)Nc1nnc(C)s1 (stereo not given)	1	19	1	1	-4	.
Cc1[nH]c2ccc(C(=O)OCC(=O)NC3(C#N)CCCCC3)cc2c1C	0	-9	12	4	7	.
O=C1NC(=O)C(=Cc2ccccc2[N+](=O)[O-])S1	-16	.	.	.	.	.
Cc1nc2cc(C(=O)OCC(=O)NC3CCS(=O)(=O)C3)ccc2n1-c1ccccc1 (stereo not given)	-6	3	-3	24	6	.
CC(Cc1n[nH]c(=S)n1N)c1ccccc1 (stereo not given)	13	-5	6	5	10	.
O=C(CCN1CCc2ccccc2C(c2ccccc2)C1)c1ccc2c(c1)OCCO2 (stereo not given)	138*	56*	7	23	33	56*
SMILES	PfHsp90 set2	tim10-1 inh	TIM10 inh	NALP3 yeast inh	tim23-1 inh	tim10-1 confirm
COC(=O)c1ccc(NS(=O)(=O)c2ccc(SC)cc2)cc1	29	40*	13	29	31	21
O=C(C[C@@H]1C/C=C\C[C@@H](Cc2ccc(F)cc2)C(=O)OCCNC1=O)N[C@H](CO)Cc1ccccc1	14	3	-1	7	5	.
O=C(CN1CCN(S(=O)(=O)c2ccccc2)CC1)Nc1ccc([N+](=O)[O-])cc1	-1	47*	13	5	25	32*
COc1cccc(NC(=O)CCNS(=O)(=O)c2cccc3nonc23)c1	21	-22	12	8	-1	.
O=S(=O)(c1ccc2c(c1)CCCN2)N1CCCC2CCCCC21 (stereo not given)	-11	47*	18	2	45	26
O=C(Nc1cc(Cl)ccc1C(=O)O)c1ccc(CN2C(=O)c3ccccc3C2=O)cc1	-14	.	.	.	.	.
COc1ccc2cc(C3CC(c4ccco4)=NN3S(=O)(=O)c3ccccc3)c(Cl)nc2c1 (stereo not given)	12	47*	21	-2	21	18
CC(=O)N1CCN(c2nc(CC(C)C)c3c(c2C#N)CCC3)CC1	-2	49*	23	4	26	16
CC(C)CCOC(=O)C[N+](C)(C)CCOC1CC2CCC1(C)C2(C)C (stereo not given)	1	-2	-5	4	8	.
CCCCCSc1nc2c(cnn2-c2ccc(F)cc2)c(=O)[nH]1	-3	-22	16	14	1	.
O=C(CSc1ccccc1C(=O)NCc1ccccc1)NC12CC3CC(CC(C3)C1)C2	2	40*	35	3	34	32*
O=C(Cn1c2ccccc2c2nc3n(c(=O)c21)CCS3)Nc1ccccc1C(F)(F)F	11	21	8	5	25	.
CCN(CC)C(=S)NC(=O)c1ccc(OC)c(Br)c1	-9	44*	18	17	27	19
OCCN1CCN(CC/C=C2/c3ccccc3Sc3ccc(Cl)cc32)CC1	4	44*	32	26	12	26
O=[N+]([O-])c1cc(/C=N/O)ccc1Oc1cccc(Cl)c1	-1	61*	26	28	41	55*
c1ccc(CCCNCCCn2cnc3c(OCc4ccccc4)ncnc32)cc1	-11	.	.	.	.	.
CCCC1=C/C(=C/c2ccc(-c3ccccc3OC)o2)C(=O)O1	-1	28	17	5	23	.
COc1ccc(OC)c(Nc2ncnc3ccc(Br)cc23)c1	-5	1	7	25	17	.
COc1cc(OC)cc(C(=O)Nc2cccc(NC(C)=O)c2)c1	20	-2	-12	10	7	.
C/C(=N\N1CCN(C2c3ccccc3-c3ccccc32)CC1)c1ccco1	3	41*	2	16	19	15
CCCOc1ccc(NCC(=O)Nc2ccc(C)cc2C)cc1	-17	36	-2	10	13	.
O=C(Nc1ccon1)Nc1ccc(Cl)cc1Cl	-4	33	30	-15	28	.
CN1CCN(/N=C/c2ccc(N(C)c3ccccc3)cc2)CC1	-8	5	-32	11	9	.
C[C@@]12C(=O)Nc3ccccc3C(=O)N1[C@H]1c3cc(Cl)ccc3OC[C@@H]1[C@@H]2c1ccccc1	-36	22	22	0	45	.
